Inconclusive results are not listed. Activity calls are given as the source filed them. Calls follow the shape of the dose curve; as a rule, active = well fitted cell-killing curve with a large enough effect; inconclusive = small, poorly fitted or top-dose-only effect, or effect the other way; inactive = flat fitted curve, though single readings scatter.
test system: Es-2; experiment: Primary qHTS to identify gynecologic anti-cancer compounds using libraries of approved drugs and bioactive compounds (AID 1345084); conditions: Gynecologic cancer cell panel viability, ATPlite luminescence, 48 h; series mostly up to 57.5 µM; activity change, negative = cytotoxicity: at the top concentration; also: nearly all actives have a fitted effect of over 55% in size
Summary of the method: (§1)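 Cells, 1,000 per well, were allowed to settle for 16 h at 37 C before compound addition. Five concentrations were tested for 48 h, and viability was read by ATPlite luminescence after 15 min at room temperature.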
% is scaled to controls: 0 for no effect and ±100 for the full control effect; potency is read from the fitted curve at half-maximal effect.

| SMILES | activity change, negative = cytotoxicity |
| --- | --- |
| OC(c1ccc(-c2ccc(CN3CCN(Cc4ccncc4)CC3)cc2)c(F)c1)(C(F)(F)F)C(F)(F)F | -9.03% (inactive) |
| O=C(Nc1ccccc1)N1CCN(c2nc(-c3ccccc3)ns2)CC1 | -8.61% (inactive) |
| Cc1cc(N2CCOCC2)ccc1Nc1nc(NC2CCCCC2)c2[nH]cnc2n1 | 9.74% (inactive) |
| O=C(O)CCc1nccc2c1[nH]c1ccccc12 | 1.51% (inactive) |
| O=c1[nH]c2ccc(C#CCN3CCC(Cc4ccccc4)CC3)cc2[nH]1 | 2.57% (inactive) |
| COC1=CC(=O)O/C1=C(/OC)[C@@H]1O[C@H]1c1ccccc1 | -6.31% (inactive) |
| O=C(Nc1ccc(-c2ccnc(Nc3ccc(N4CCOCC4)cc3)n2)cc1)C1CCCN1 (stereo not drawn) | -1.8% (inactive) |
| CCCCC1CCN(CCCN2C(=O)CCc3ccccc32)CC1 | -0.456% (inactive) |
| O=C(NCc1cccs1)c1cc2nc(-c3ccco3)cc(C(F)(F)Cl)n2n1 | 13.4% (inactive) |

test system: HeLa; experiment: as above; conditions: Gynecologic cancer cell panel viability, ATPlite luminescence, 48 h; series mostly up to 57.5 µM; activity change, negative = cytotoxicity: at the top concentration
Summary of the method: as §1

| SMILES | activity change, negative = cytotoxicity | Potency |
| --- | --- | --- |
| COc1cc(OC)c2c(=O)[nH]c(-c3cc(C)c(OCCO)c(C)c3)nc2c1 | -4.82% (inactive) | – |
| COc1ccc(C2=NC(c3ccc(Cl)cc3)C(c3ccc(Cl)cc3)N2C(=O)N2CCNC(=O)C2)c(OC(C)C)c1 (stereo not drawn) | 6.91% (inactive) | – |
| CCn1c(=O)c(-c2ccc(-c3cncs3)cc2Cl)cc2cnc(Nc3ccc(N4CCN(C)CC4)cc3)nc21 | 4.11% (inactive) | – |
| COC(=O)c1ccc2c(c1)[nH]c1ncnc(NCCCN3CCCCC3)c12 | -3.51% (inactive) | – |
| CN1CCN(c2ccc(Nc3cc(-c4cccc(-n5ccc6cc(C7CC7)cc(F)c6c5=O)c4CO)cn(C)c3=O)nc2)CC1 | -1.69% (inactive) | – |
| O=c1nc(-c2ccccn2)sc2ccccc12 | 1.75% (inactive) | – |
| CNc1nc(Nc2ccc(C(=O)N3CCOCC3)cc2OC)nc2[nH]cc(Cl)c12 | -28.2% (inactive) | – |
| Cn1cc(-c2ccc3c(c2)CCN3C(=O)Cc2cccc(C(F)(F)F)c2)c2c(N)ncnc21 | -7.2% (inactive) | – |
| C=C1CCC2[C@](C)(CCC[C@@]2(C)C=O)[C@H]1CC/C(C)=C/CO (stereo partly drawn) | -1.5% (inactive) | – |
| CC1(CO)CC(O)[C@]2(C(=O)O)CCC34CC3(C=CC3[C@]5(C)C(CC[C@]34C)C(C)(CO)[C@@H](O)[C@H](O)[C@@H]5O)C2C1 (stereo partly drawn) | -1.04% [at 25.3 µM] (inactive) | – |
| C/C=C(/C)C(=O)O[C@@H]1C[C@@H](OC(=O)CC(C)C)C2(C)C3C(=O)C=C(C)C2C3C1(C)C (stereo partly drawn) | 0% [at 25.3 µM] (inactive) | – |
| O=C(NCCCN1CCOCC1)c1cnn2c(-c3ccccc3)cc(-c3ccccc3)nc12 | -5.49% (inactive) | – |
| Cc1cc(OCCCS(C)(=O)=O)cc(C)c1-c1cccc(COc2ccc3c(c2)OCC3CC(=O)O)c1 (stereo not drawn) | -4.82% (inactive) | – |
| CC1=C(C(=O)OC2CCCCC2)C(c2ccc([N+](=O)[O-])cc2)C2=C(CC(C)(C)CC2=O)N1 (stereo not drawn) | -28.4% (inactive) | – |
| CC1(C)CC[C@]2(C(=O)O[C@@H]3O[C@H](CO)[C@@H](O)[C@H](O)[C@H]3O)CC[C@]3(C)C(=CCC4[C@@]5(C)CC[C@H](O[C@@H]6O[C@H](C(=O)O)[C@H](O)[C@H](O)[C@H]6O)C(C)(C)C5CC[C@]43C)[C@@H]2C1 (stereo partly drawn) | 18.9% [at 25.3 µM] (inactive) | – |
| CCN1CCN(Cc2ccc(C(=O)Nc3ccc(C)c(Oc4ccc5c(c4)CC(=O)N5)c3)cc2C(F)(F)F)CC1 | -1.87% (inactive) | – |
| CC(=O)c1c(C)cc2cccc(O)c2c1O[C@@H]1O[C@H](CO)[C@@H](O)[C@H](O)[C@H]1O | 10.1% [at 38.5 µM] (inactive) | – |
| O=C(Nc1ccc(N(Cc2ccsc2)C(=O)Cn2nnc3ccccc32)cc1)C1CC1 | 1.95% (inactive) | – |
| COc1ccc(CCc2nc3cc(-c4c(C)noc4C)ccc3n2CC(C)N2CCOCC2)cc1Cl (stereo not drawn) | -14.2% (inactive) | – |
| CNc1cccc(CCOc2ccc3c(c2)CN(CC(F)(F)F)C(=O)[C@H](CC(=O)O)C3)n1 | -24.4% (inactive) | – |

| SMILES | activity change, negative = cytotoxicity | Potency |
| --- | --- | --- |
| CC(C)(O)c1ccn2c(-c3ccc(F)c(-c4ccc(F)cc4C#N)c3)cnc2c1F | 0.213% (inactive) | – |
| Cc1[nH]c2ccccc2c1CCNCc1ccc(/C=C/C(=O)NO)cc1 | – | 126 nM (active) |
| C[C@@H]1O[C@@H](O[C@H]2[C@@H]3C=CO[C@@H](O[C@@H]4O[C@H](CO)[C@@H](O)[C@H](O)[C@H]4O)[C@@H]3[C@@]3(CO)O[C@@H]23)[C@H](O)[C@H](OC(=O)/C=C/c2ccccc2)[C@H]1O | -15.6% [at 25.3 µM] (inactive) | – |
| C=C1C(=O)OC[C@@H]1C/C=C(\C)CC1CC(C)C(=O)O1 (stereo partly drawn) | -4.21% (inactive) | – |
| COc1ccc(S(=O)(=O)n2cnc3cc(C)c(C)cc32)cc1 | -10.5% (inactive) | – |
| C[C@@H]1O[C@@H](O[C@H]2CC[C@@]3(C)C(CC[C@]4(C)C3CC=C3[C@@H]5CC(C)(C)CC[C@]5(C(=O)O[C@@H]5O[C@H](CO)[C@@H](O)[C@H](O)[C@H]5O)CC[C@]34C)[C@]2(C)CO)[C@H](O)[C@H](O[C@@H]2O[C@H](CO)[C@@H](O)[C@H](O)[C@H]2O)[C@H]1O (stereo partly drawn) | -1.56% [at 11.6 µM] (inactive) | – |
| CCCOc1ccc(S(=O)(=O)N2CCN(CCO)CC2)cc1-c1nc2c(CCC)cn(CC)c2c(=O)[nH]1 | 12.4% (inactive) | – |
| COc1ccc(CCCN2CCC(COC(c3ccccc3)c3ccccc3)CC2)cc1 | 19.7% (inactive) | – |
| CCNc1nc(Nc2cc(F)c(C(=O)N3CCOCC3)cc2OC)ncc1C(F)(F)F | -4.49% (inactive) | – |
| CC(=O)O[C@@H]1[C@@H](OC(C)=O)[C@H](C)O[C@@H](O[C@H]2[C@@H]3C=CO[C@@H](O[C@@H]4O[C@H](CO)[C@@H](O)[C@H](O)[C@H]4O)[C@@H]3[C@@]3(CO)O[C@@H]23)[C@@H]1OC(=O)/C=C/c1ccccc1 | 14.5% [at 25.3 µM] (inactive) | – |
| OC(c1ccc(-c2ccc(CN3CCN(Cc4ccncc4)CC3)cc2)c(F)c1)(C(F)(F)F)C(F)(F)F | -3.87% (inactive) | – |
| O=C(Nc1ccccc1)N1CCN(c2nc(-c3ccccc3)ns2)CC1 | -17.6% (inactive) | – |
| Cc1cc(N2CCOCC2)ccc1Nc1nc(NC2CCCCC2)c2[nH]cnc2n1 | -2.86% (inactive) | – |
| O=C(O)CCc1nccc2c1[nH]c1ccccc12 | 3.26% (inactive) | – |
| O=c1[nH]c2ccc(C#CCN3CCC(Cc4ccccc4)CC3)cc2[nH]1 | -6.41% (inactive) | – |
| COC1=CC(=O)O/C1=C(/OC)[C@@H]1O[C@H]1c1ccccc1 | 1.89% (inactive) | – |
| O=C(Nc1ccc(-c2ccnc(Nc3ccc(N4CCOCC4)cc3)n2)cc1)C1CCCN1 (stereo not drawn) | -8.9% (inactive) | – |
| CCCCC1CCN(CCCN2C(=O)CCc3ccccc32)CC1 | -12.3% (inactive) | – |
| O=C(NCc1cccs1)c1cc2nc(-c3ccco3)cc(C(F)(F)Cl)n2n1 | 22.3% (inactive) | – |

Source: PubChem BioAssay (NCATS)
